Assay results taken from PubChem BioAssay AID1852 (Sanford-Burnham Center for Chemical Genomics, 2009).
In all, about 2,500 compounds went through this assay and about 1,100 (44%) were called active. The set was probably picked from earlier hits. The list shows a part of the results. Values without a mark were called inactive.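 The calls were made as follows: active = inhibition above 50% at 4 µM in the single-point screen; inactive = inhibition of 50% or less.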

Test: blockers of TNF-a NF-kB luciferase induction – cell-based, HEK293T NF-kB-Luc, luminescence, selectivity assay for NOD1/NOD2 signaling inhibitor project, primary screen (AID 1852)
Conditions: TNF-a induced, 14 h, at 4 µM, stronger effect = higher value
Compound `CC1=NOC(=O)/C1=C\c1ccc(-c2cc(Cl)ccc2Cl)o1` has an inhibition of -2.6%. Work on `COc1ccc(CCNC(=O)c2cc(=O)c3cc(C)ccc3o2)cc1OC` yielded an inhibition of 19.4%. Work on `COc1ccc(CN(CCC(c2ccccc2)c2ccc(OC(C)C)cc2)C(=O)CCl)cc1OC` (centres undefined) yielded an inhibition of -5.8%. With `Cc1ccc(C)c(SCC(=O)OC/C(O)=C(\C#N)c2nc3ccccc3[nH]2)c1` the inhibition was 52.5% (active). `O=c1c2cc(Br)ccc2nc(-c2ccc(Cl)cc2)n1O` showed an inhibition of -30%. Work on `O=C(O)C(Cc1ccccc1)N1C(=O)/C(=C/c2cccc3ccccc23)SC1=S` (centres undefined) yielded an inhibition of 31.7%. Compound `Cc1nc2cc(N3CCN(C)CC3)c(NC(=O)Cc3ccccc3)cc2c(=O)n1Cc1ccccc1` has an inhibition of -21.7%. With `CCS(=O)(=O)c1ncc(Cl)c(C(=O)Nc2ccc(C)cc2)n1` the inhibition was 99.2% (active). Compound `Cc1nc([N+](=O)[O-])c(Sc2nc3ccccc3[nH]2)n1Cc1ccccc1` has an inhibition of 36.1%. In the case of `Cc1ccc(N(Cc2cc(=O)[nH]c3ccccc23)C(=O)CCl)cc1`, the inhibition is reported as 106% (active). Compound `Cc1ccccc1N1CCN(S(=O)(=O)c2nnc(NC(=O)c3ccc(F)cc3)s2)CC1` has an inhibition of -27.1%. For `Cc1ccc(C)c(NC(=O)c2ccccc2NS(=O)(=O)c2cc([N+](=O)[O-])ccc2C)c1`, the inhibition was 75.8% (active). For `Cc1cc(C(=O)NC2CCCc3c2cnn3-c2ccc(C(C)(C)C)cc2)nn1C` (centres undefined), the inhibition was 68.8% (active). In the case of `O=c1c2cc(Br)ccc2nc(-c2cccc(C(F)(F)F)c2)n1O`, the inhibition is reported as 65% (active). In the case of `CC(C(=O)Nc1cccc([N+](=O)[O-])c1)N(c1ccccc1)S(C)(=O)=O` (centres undefined), the inhibition is reported as -12.9%. `Cc1ccc(C(=O)NC(=C(Cl)Cl)S(=O)(=O)c2ccc(C)cc2)cc1` gave an inhibition of 4.6%. For `O=c1cc(CSc2nnc(-c3cccs3)n2Cc2ccccc2)nc2sc3ccccc3n12`, the inhibition was 88.7% (active). For `O=S(=O)(Nc1nc2ccccc2nc1Nc1ccc2c(c1)OCO2)c1ccc(F)cc1`, the inhibition was 18%. With `CN(Cc1ccccc1)S(=O)(=O)c1nnc(NC(=O)c2ccc(F)cc2)s1` the inhibition was 74.3% (active). Work on `CC(C)c1ccc(-c2nc3ccccc3s2)cc1` yielded an inhibition of 14.5%. In the case of `CCC(C)(C)c1ccc(OCCCC[n+]2cccc(C)c2C)c(C(C)(C)CC)c1`, the inhibition is reported as 18.8%. In the case of `COC(=O)c1ccc2c(=O)[nH]c(CCl)nc2c1`, the inhibition is reported as 43.1%. `O=C(c1cn(-c2ccccc2)nc1-c1ccccc1)n1nnc2ccccc21` gave an inhibition of 27.6%. With `Cc1ccc(Cl)c(NC(=O)COC(=O)c2ccccc2C(=O)c2ccc(Cl)c([N+](=O)[O-])c2)c1Cl` the inhibition was 84.2% (active). For `CCc1ccc(C(=O)Nc2nc3ccccc3[nH]2)cc1`, the inhibition was 103% (active). With `CCn1nc(C)cc1C(=O)NC1CCCc2c1cnn2-c1ccc(C)c(C)c1` (centres undefined) the inhibition was 58.9% (active). For `Cc1ccc(NC(=O)c2cc3c(s2)CCCC3)cc1S(=O)(=O)Nc1ccccc1Cl`, the inhibition was 69.1% (active). `O=C(c1[nH]ncc1-c1cccc(Br)c1)C1CO1` (centres undefined) showed an inhibition of 33.6%. In the case of `COc1ccc(N(Cc2cc(=O)[nH]c3ccccc23)C(=O)CCl)cc1`, the inhibition is reported as 21.4%. In the case of `CSCc1nnc(NC(=O)c2ccc(S(=O)(=O)N(CC(C)C)CC(C)C)cc2)o1`, the inhibition is reported as 80.1% (active). Work on `Cc1ccc(CNC(=O)C2CCCN(S(=O)(=O)c3cccc4nonc34)C2)cc1` (centres undefined) yielded an inhibition of 43.1%. Compound `c1cnc(N2CCN(c3ccc4ccccc4n3)CC2)nc1` has an inhibition of -118%. With `CC1Cc2ccccc2N1S(=O)(=O)c1cccc(C(=O)N2CCN(c3ncccn3)CC2)c1` (centres undefined) the inhibition was 58.4% (active). In the case of `O=C(O)CCCN1C(=O)/C(=C\C(Cl)=C\c2ccccc2)SC1=S`, the inhibition is reported as 77.9% (active). In the case of `CCCCCCCCn1c2c(c(=N)c3c1CCC3)CCCC2`, the inhibition is reported as 79.5% (active). In the case of `Cc1csc2ncnc(N3CCN(S(=O)(=O)c4cccc(C(F)(F)F)c4)CC3)c12`, the inhibition is reported as 44.4%. With `COc1ccc(-c2cc(C(F)(F)F)nc(S(C)(=O)=O)n2)cc1` the inhibition was 77.6% (active). For `COc1ccc(-c2cnc(N)nc2-c2ccc(OC)cc2O)cc1`, the inhibition was 70.5% (active). `COc1ccc(N(CC(=O)Nc2cccc(N(C)S(C)(=O)=O)c2)S(=O)(=O)c2ccc(C)cc2)cc1` showed an inhibition of 14.3%. Work on `CC1=C(/C=C/C(C)=N\NC(=O)c2ccncc2)C(C)(C)CCC1` yielded an inhibition of 3.5%. Work on `N#C/C(=C(/O)COC(=O)COc1cccc(Br)c1)c1nc2ccccc2[nH]1` yielded an inhibition of 33%. In the case of `O=C(CCl)N1N=C(c2ccco2)CC1c1ccco1` (centres undefined), the inhibition is reported as 58.9% (active). In the case of `c1csc(CCNc2ncnc3sc4c(c23)CCC4)c1`, the inhibition is reported as 62.9% (active). In the case of `Cc1cccc(NC(=O)/C=C/c2ccc([N+](=O)[O-])s2)c1`, the inhibition is reported as 57.7% (active). In the case of `Cc1ccc(-c2nnc(Sc3nc4ccccc4o3)c3ccccc23)cc1`, the inhibition is reported as -46.1%. `COc1ccc(OC)c(Nc2c3c(nc4ccccc24)CCC3)c1` gave an inhibition of 49.6%. With `O=C(N/N=C\c1c(O)ccc2ccccc12)c1ccc(O)cc1` the inhibition was 69.4% (active). With `CCN1/C(=C/c2ccc3ccccc3[n+]2CC)C=Cc2ccccc21` the inhibition was 67.3% (active). For `Cc1ccc(C)c(OCC(=O)Nc2nc3ccc([N+](=O)[O-])cc3s2)c1C`, the inhibition was 43.5%. For `Cc1cc(C(=O)CSc2nc3ccccc3c(=O)n2C)c(C)n1Cc1ccc2c(c1)OCO2`, the inhibition was 69.5% (active). For `C/C(=N\NC(=O)c1ccccc1F)c1ccccn1`, the inhibition was 49.5%. In the case of `O=C(C1CCC(CNS(=O)(=O)c2cccs2)CC1)N1CCN(c2ccc(Cl)cc2)CC1` (centres undefined), the inhibition is reported as 67.1% (active). With `Cc1cc(NC(=O)c2ccc(C)s2)n(-c2nc3ccccc3[nH]2)n1` the inhibition was 31.1%. For `Cc1ccnc(NC(=O)CSc2cc(=O)n(C)c3ccccc23)c1`, the inhibition was 86.3% (active). `CC(C)c1ccc(-c2csc(NC(=O)c3cccs3)c2C(=O)O)cc1` gave an inhibition of 16.6%. Work on `CCn1c(=O)c([N+](=O)[O-])c(N2CCN(Cc3ccc4c(c3)OCO4)CC2)c2ccccc21` yielded an inhibition of 38.9%. For `O=C(COc1ccc(Br)cc1Cl)NC(=S)N1CCc2ccccc21`, the inhibition was 104% (active). Compound `O=C(CCl)Nc1c2c(nn1-c1ccccc1)CSC2` has an inhibition of -6.5%. With `O=C(Nc1ccc(Br)cc1)c1ccc(F)c(S(=O)(=O)N2CCN(c3ccccn3)CC2)c1` the inhibition was 36.8%. `O=C(O)CCn1cc(/C=C/C(=O)c2ccc(Cl)cc2)c(-c2cccc(Br)c2)n1` showed an inhibition of -4.4%. `COc1cc(C)c(Br)cc1S(=O)(=O)NCc1ccncc1` showed an inhibition of 30.4%. For `O=C(Cc1ccc(Cl)cc1)c1c[nH]c(C(=O)NCc2cccnc2)c1`, the inhibition was 90.1% (active). Work on `Cc1ccc(NC(=O)CSc2ncnc3ccccc23)cc1S(=O)(=O)N1CCOCC1` yielded an inhibition of 39.8%. Compound `c1ccc(-c2csc(Nc3ccc4c(c3)OCCO4)n2)cc1` has an inhibition of -211%. For `CC(C)(C)OC(=O)N1Cc2ccccc2C[C@H]1C(=O)NCC(=O)NC1CCCC1`, the inhibition was 11%. In the case of `O=C(OCn1ncc(Cl)c(Cl)c1=O)c1ccc(F)cc1`, the inhibition is reported as 83.1% (active). With `Cc1ccc(N=Nc2ccc(O)c3ncccc23)cc1` the inhibition was 96.9% (active). With `O=c1c2c(nc3c(-c4cccc(Br)c4)c[nH]n13)CCCC2` the inhibition was 83% (active). In the case of `COc1ccc(-c2cc3nc(CCl)[nH]c(=O)c3s2)cc1`, the inhibition is reported as 25.2%. Work on `Cc1nc(SCCC(=O)O)c2cc(-c3ccccc3)sc2n1` yielded an inhibition of 48.4%. In the case of `Cc1nn(Cc2ccc(Cl)cc2)c(C)c1NC(=O)c1noc2c1CCc1ccccc1-2`, the inhibition is reported as 105% (active). With `O=C(CCl)N1c2ccccc2OCC1c1ccccc1` (centres undefined) the inhibition was 62.2% (active). With `CCCNC(=O)COC(=O)c1ccccc1C(=O)c1ccc(Cl)c([N+](=O)[O-])c1` the inhibition was 65.9% (active). With `Cc1ccc(OCCCCn2cnc3ccccc32)cc1` the inhibition was 26.7%. In the case of `O=[N+]([O-])c1cccc(NC(=S)Nc2nc(-c3ccc(Cl)cc3Cl)cs2)c1`, the inhibition is reported as 64.3% (active). In the case of `COc1ccc(OC)c(/C=C/c2ccc3cccc(O)c3n2)c1`, the inhibition is reported as 105% (active). In the case of `C=C(C(=O)c1ccccc1)C(C)CC(=O)c1ccccc1` (centres undefined), the inhibition is reported as -8.9%. Compound `CCNC(=O)/C(C#N)=C/c1c(N2CCN(c3ccc(OC)cc3)CC2)nc2c(C)cccn2c1=O` has an inhibition of 15.3%. With `Cc1cccc(C(=O)NNC2=C(C(=O)C(F)(F)F)CCC2)c1O` the inhibition was 93.3% (active). Work on `CC1=CC(C)(C)Nc2ccc(OC(=O)C(C)N3C(=O)c4ccccc4C3=O)cc21` (centres undefined) yielded an inhibition of 40.1%. In the case of `COc1ccc(-c2csc3ncnc(N4CCN(c5ccccc5[N+](=O)[O-])CC4)c23)cc1`, the inhibition is reported as -57.1%. With `O=C1/C(=C/c2cccnc2)CCC/C1=C\c1cccnc1` the inhibition was 104% (active). For `O=C(NC(NC(=S)Nc1ccccc1Cl)C(Cl)(Cl)Cl)c1cccc(Cl)c1` (centres undefined), the inhibition was -7%. For `CCN(CC)S(=O)(=O)c1cccc(C(=O)Nc2nc3cc4c(cc3s2)OCCO4)c1`, the inhibition was 22%. In the case of `O=C(CSc1nnc2ccc3ccccc3n12)N1CCOCC1`, the inhibition is reported as -57.3%. With `CCCN(CCC)S(=O)(=O)c1ccc(C(=O)Nc2nnc(-c3cc(OC)cc(OC)c3)o2)cc1` the inhibition was 68.9% (active). In the case of `O=C(/C(=C/c1ccc(Cl)cc1)c1nc2ccccc2[nH]1)c1cccs1`, the inhibition is reported as 106% (active). With `C[C@H]1O[C@@H](O[C@H]2[C@@H](O)C[C@H](O[C@H]3[C@@H](O)C[C@H](O[C@H]4CC[C@@]5(C)[C@H](CC[C@@H]6[C@@H]5C[C@@H](O)[C@]5(C)[C@@H](C7=CC(=O)OC7)CC[C@]65O)C4)O[C@@H]3C)O[C@@H]2C)C[C@H](O)[C@@H]1O` the inhibition was 104% (active). With `Cc1cc(NC(=S)NC(=O)/C=C/c2ccc(S(=O)(=O)N3CCOCC3)cc2)ccc1Br` the inhibition was -18.3%. In the case of `CC(=O)n1cc(N(C(=O)CCl)c2ccccc2)c2ccccc21`, the inhibition is reported as 95.3% (active). With `CCCS(=O)(=O)c1nnnn1-c1cccc(OC)c1` the inhibition was 76.1% (active). Work on `CC(C)(C)OC(=O)CNC(=O)c1[nH]cnc1C(=O)NC1CCN(C(=O)OC(C)(C)C)CC1` yielded an inhibition of -15.2%. For `Nc1[nH]n2c(=O)cc(-c3ccccc3)nc2c1N=Nc1ccc2c(c1)OCO2`, the inhibition was 50.6% (active). `CNC(=S)N(CCc1c(C)[nH]c2ccc(Cl)cc12)Cc1cc(OC)c(OC)c(OC)c1` showed an inhibition of 36.1%.
